Where “and” joins values, the source holds several entries; their conditions need not be identical. Identical values can stand only once. Results filed as inconclusive are left out. Calls of active or inactive are those of the source. Unless noted, the call rests on the fitted dose curve; in most records, active means well fitted curve in the direction sought with a large enough effect in the repeat runs; inconclusive means weak or mixed curves; inactive means no such curve, though single readings can be large; an effect the other way counts as inactive or inconclusive.
What was measured:
[1] = qHTS assay to identify small molecule agonists of the vitamin D receptor (VDR) signaling pathway - cell viability counter screen (AID 743224); further: series mostly up to about 63 µM; nearly all actives have a fitted effect of over 50% in size
Procedure, shortened: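 Counter screen run in the same wells as the VDR-bla reporter assay: CellTiter-Glo luminescence, 30 min at room temperature, after 16 h compound treatment at 37C of cells pre-plated for 4 h.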

[2] = qHTS assay to identify small molecule antagonists of the vitamin D receptor (VDR) signaling pathway - cell viability counter screen (AID 743225); further: nearly all actives have a fitted effect of over 50% in size
Procedure, shortened: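 Cells (VDR-UAS-bla HEK 293T) are plated, rested 4 h at 37C, dosed with compound and 3 nM final 1-alpha,25-dihydroxy vitamin D3, and incubated 16 h. Viability is taken from CellTiter-Glo luminescence in the reporter wells.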

[3] = qHTS assay to identify small molecule agonists of the NFkB signaling pathway - cell viability counter screen (AID 1159515; calls by dose curve; further: series mostly up to about 61 µM; nearly all actives have a fitted effect of over 55% in size)
Procedure, shortened: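 Read by CellTiter-Glo luminescence (30 min, room temperature) in the wells also used for the beta-lactamase FRET read. ME-180 NFkB-bla cells at 2,000 per well were plated overnight, then exposed to compound for 5 hr at 37 C.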

[4] = qHTS assay to identify small molecule agonists of the endoplasmic reticulum stress response signaling pathway (AID 1159516; active means well fitted activation curve with a large enough effect in the signal ratio in the repeat runs, not every such curve was filed as active; the % refers to the signal ratio)
Procedure, shortened: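 Ratiometric FRET readout (405 nm excitation; 460 and 530 nm emission) of a beta-lactamase gene driven by the ER stress response element, after 2 hr substrate loading. HeLa ESRE-bla cells were seeded overnight and treated with compounds for only 5 hr at 37 C.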

[5] = qHTS assay to identify small molecule agonists of the endoplasmic reticulum stress response signaling pathway - cell viability counter screen (AID 1159517; calls by dose curve; further: series mostly up to about 61 µM; nearly all actives have a fitted effect of over 50% in size)
Procedure, shortened: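 Steps: seed 1,500 ESRE-bla HeLa cells per well; incubate overnight at 37 C, 5% CO2; add compounds in DMSO for 5 hr; run FRET substrate 2 hr RT; add CellTiter-Glo, wait 30 min, read luminescence.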

[6] = qHTS assay to identify small molecule antagonists of the retinoid-related orphan receptor gamma (ROR-gamma) signaling pathway - cell viability counter screen (AID 1159520); further: nearly all actives have a fitted effect of over 50% in size
Procedure, shortened: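 Tet-on ROR gamma CHO cells were given compounds for 2 hr, then doxycycline hyclate at 1 uM final, and incubated 16 hr at 37 C. Viability was measured as ATP content by CellTiter-Glo luminescence.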

[7] = molecular target: Nuclear receptor ROR-gamma (Homo sapiens) (UniProt P51449); assay: qHTS assay to identify small molecule antagonists of the retinoid-related orphan receptor gamma (ROR-gamma) signaling pathway (AID 1159521)
Procedure, shortened: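 RORγ antagonism is scored from reduced reporter luminescence in Tet-on CHO cells. Induction used 1 uM final doxycycline hyclate for 16 h at 37 C, following a 2 h compound exposure.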

[8] = qHTS assay to identify small molecule agonists of the AP-1 signaling pathway - cell viability counter screen (AID 1159525; calls by dose curve; further: nearly all actives have a fitted effect of over 55% in size)
Procedure, shortened: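 Same-well cytotoxicity counter screen of the Tox21 10K library in ME-180 cells. The readout is ATP-dependent luminescence after 5 h compound treatment. Data are normalised to DMSO and tetra n-octyl ammonium bromide controls.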

[9] = qHTS assay to identify small molecule agonists of the AP-1 signaling pathway (AID 1159526; calls by dose curve)
[10] = qHTS assay to identify small molecule agonists of the RXR signaling pathway - cell viability counter screen (AID 1159529)
Procedure, shortened: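 Cell viability is measured by CellTiter-Glo luminescence, 30 min at room temperature, in wells already read for beta-lactamase. Engineered HEK 293T cells (RXR-alpha-UAS-bla) are dosed 16 hr at 37 C. Tetraoctyl ammonium bromide serves as positive control.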

[11] = qHTS assay to identify small molecule antagonists of the retinoid acid receptor (RAR) signaling pathway - cell viability counter screen (AID 1159551); further: nearly all actives have a fitted effect of over 35% in size
Procedure, shortened: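 Cytotoxicity counter screen: ATP content quantified by CellTiter-Glo luminescence in C3RL4 cells treated 6 hr at 37 C with compound and retinol (1 uM final). Cells plated at 1,000/well and cultured overnight before dosing.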

[12] = qHTS assay to identify small molecule antagonists of the retinoic acid receptor (RAR) signaling pathway (AID 1159552; further: nearly all actives have a fitted effect of over 50% in size; further: potency means the concentration at half of the fitted maximal effect)
Procedure, shortened: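 Quantitative HTS in C3RL4 RARE-luciferase reporter cells. Compounds were added with 1 uM (final) retinol; luminescence was read after 6 hr.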

[13] = qHTS assay to identify small molecule agonists of the retinoic acid receptor (RAR) signaling pathway (AID 1159553); further: potency means the concentration at half of the fitted maximal effect
Procedure, shortened: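 Luminescence was measured 30 min after luciferase reagent addition at room temperature. Before that, C3RL4 reporter cells (1,000 per well, plated overnight) were treated with compound for 6 hr at 37 C and 5% CO2.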

[14] = molecular target: Retinoic acid receptor RXR-alpha (Homo sapiens) (UniProt P19793); assay: qHTS assay to identify small molecule agonists of the RXR signaling pathway (AID 1159527; calls by dose curve; further: nearly all actives have a fitted effect of over 35% in size)
Procedure, shortened: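 qHTS of the Tox21 10K library in GeneBLAzer RXR-alpha HEK 293T cells carrying a beta-lactamase reporter […]; 16 hr treatment, 9-cis retinoic acid as agonist control, FRET read-out.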

Measured: Potency

Sequence of Retinoic acid receptor RXR-alpha (Homo sapiens) (P19793 whole entry, looked up): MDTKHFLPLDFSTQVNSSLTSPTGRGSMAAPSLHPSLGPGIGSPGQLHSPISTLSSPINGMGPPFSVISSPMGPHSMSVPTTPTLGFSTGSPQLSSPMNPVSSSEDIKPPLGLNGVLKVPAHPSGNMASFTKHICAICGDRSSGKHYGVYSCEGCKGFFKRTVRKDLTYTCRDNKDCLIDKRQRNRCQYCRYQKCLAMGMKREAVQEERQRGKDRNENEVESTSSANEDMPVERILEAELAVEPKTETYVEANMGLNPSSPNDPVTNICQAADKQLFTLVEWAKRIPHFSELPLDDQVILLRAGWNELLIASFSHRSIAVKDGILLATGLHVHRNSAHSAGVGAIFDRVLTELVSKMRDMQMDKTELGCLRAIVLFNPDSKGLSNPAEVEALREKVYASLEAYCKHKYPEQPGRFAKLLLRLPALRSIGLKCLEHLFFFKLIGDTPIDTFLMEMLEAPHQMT

CCOC(=O)NC(O)C(Cl)(Cl)Cl (centres undefined)
not listed: [14]
inactive: all other assays above

NP(N)(=O)NC(=O)c1ccc(F)cc1
not listed: [6]
inactive: all other assays above

C=CC(=O)NC(C)(C)CC(C)=O
not listed: [14]
inactive: all other assays above

c1ccc2sc(SNC3CCCCC3)nc2c1
active: [13] 30.3 µM and 68.6 µM
not listed: [9] | [14]
inactive: all other assays above

CCC(C)(C)O
not listed: [12] | [13] | [14]
inactive: all other assays above

CCC1CCC(=O)O1 (centres undefined)
not listed: [14]
inactive: all other assays above

CC[N+]1(CCOC(=O)C(O)(c2ccccc2)c2ccccc2)CCCCC1
not listed: [12] | [14]
inactive: all other assays above

SCc1ccccc1
not listed: [2] | [13] | [14]
inactive: all other assays above

COC1=CC(=O)O[C@@H](/C=C/c2ccc3c(c2)OCO3)C1
active: [12] 8.27 µM
not listed: [6] | [14]
inactive: all other assays above

Cc1ccccc1
not listed: [4]
inactive: all other assays above

CCCC[P+](CC)(CCCC)CCCC (tested in a mixture with another compound)
not listed: [4] | [12] | [13]
inactive: all other assays above
